Test results: PubChem BioAssay (NCATS)
A number with no mark means an inactive call. Active and inactive are the calls of the source. No rule for the calls is given here.

system: HIV-1 nucleocapsid protein NCp7 (binding to TG oligonucleotide); assay: HIV Nucleocapsid (AID 346); conditions: HIV-1 NC / fluorescein-TGTGTGTG probe, fluorescence polarization;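 also: potency is for inhibitors that block NC binding and lower polarization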
Method in brief: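 Fluorescence polarization readout: labelled TG4xF oligo (10 nM) with 100 nM nucleocapsid protein, high-salt (250mM NaCl) Hepes pH 7.5 buffer containing zinc and fresh reducing agents. Compounds added by pin tool; incubation 1 hr, room temperature.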
Potency is read from the fitted curve at half-maximal effect.

| Compound | Potency |
| --- | --- |
| CN1CCN(c2ncc3nc(-c4cn(C)c5ccccc45)c(=O)n(-c4ccccc4)c3n2)CC1 | > 4 µM |
| Cc1cccc(CNc2cc(-c3ccc(C(=O)N(C)C)cc3)ncn2)c1 | > 20 µM |
| COc1ncc2nc(C)c(=O)n(Cc3cccs3)c2n1 | > 20 µM |
| COc1cccc(-c2nc(NCc3ccccc3)c3ccccc3n2)c1 | > 20 µM |
| Cc1cnc(CNc2ncnc3ccc(-c4ccccc4CN(C)C)cc23)cn1 | > 20 µM |
| O=c1c(-c2ccc(Cl)cc2)nc2cnc(N3CCOCC3)nc2n1Cc1ccc(F)cc1 | > 20 µM |
| N#CCCn1c(=O)c(-c2ccc(F)cc2)nc2cnc(N3CCOCC3)nc21 | > 20 µM |
| COC(=O)N1CCC2(CC1)CCN(c1ncccn1)CC2 | > 20 µM |
| COc1ccc2[nH]cc(CCNc3ccnc(-c4ccoc4)n3)c2c1 | > 20 µM |
| CN(C)c1ccc(-c2cncnc2Nc2ccc(F)cc2)cc1 | > 20 µM |
| COCC(=O)N1CCC2(CCCN(C(=O)Nc3ccccc3)C2)CC1 | > 20 µM |
| CC(=O)N1CCC2(CCCN(c3ncccn3)C2)CC1 | > 20 µM |
| COc1ccc(C(=O)N2CCC3(CCCN(CC(C)C)C3)CC2)cc1 | > 20 µM |
| O=C(c1cnccn1)N1CCC[C@@]2(CCN(Cc3nccs3)C2)C1 | > 20 µM |
| COc1ncc2nc(-c3ccc(Cl)cc3)c(=O)n(CCc3ccccc3)c2n1 | > 20 µM |
| CN(C)c1ccc(-c2ccc3ncnc(-n4ccnc4)c3c2)cc1 | > 20 µM |
| CNc1nc(-c2cccc(NS(C)(=O)=O)c2)nc2ccccc12 | > 20 µM |
| O=C(c1csnn1)N1CCC[C@@]2(CCN(Cc3cc(C(F)(F)F)cc(C(F)(F)F)c3)C2)C1 | > 20 µM |
| O=c1c(-c2cc(F)cc(F)c2)nc2cnc(Oc3ccccc3)nc2n1C[C@H]1CCCO1 | > 20 µM |
| CN(C)c1ncc2nc(-c3cc(F)cc(F)c3)c(=O)n(C)c2n1 | > 20 µM |

| Compound | Potency |
| --- | --- |
| COCCn1c(=O)c(-c2ccc(F)cc2)nc2cnc(OC)nc21 | > 20 µM |
| CN(C)c1ccc(-c2cncnc2Nc2ccccc2)cc1 | > 20 µM |
| COCC(=O)N1CCC2(CC1)CCN(c1ccccc1)CC2 | > 20 µM |
| N#CCCn1c(=O)c(-c2ccc(F)cc2)nc2cnc(Oc3ccccc3)nc21 | > 20 µM |
| O=c1c(-c2ccc(F)cc2)nc2cnc(Nc3ccccc3)nc2n1C1CC1 | > 20 µM |
| c1cncc(-c2cc(-n3ccnc3)ncn2)c1 | > 20 µM |
| O=C(Nc1cccc(F)c1)N1CC2(CCN(C(=O)c3ccco3)CC2)C1 | > 20 µM |
| Cc1nc2cnc(N3CCNCC3)nc2n(CCc2ccccc2)c1=O | > 4 µM |
| COCCNc1cc(-c2ccccc2CN(C)C)ncn1 | > 20 µM |
| COc1ccc(Oc2ncc3nc(-c4ccccc4)c(=O)n(CCC#N)c3n2)cc1 | > 20 µM |
| COc1ccc(-c2nc3cnc(Nc4ccccc4)nc3n(CCC#N)c2=O)cc1 | 2.04 µM (active) |
| COc1ccc(C(=O)N2CCC3(CC2)CN(Cc2ccc(C#N)cc2)C3)cc1 | > 20 µM |
| CS(=O)(=O)Nc1cccc(-c2ccc3ncnc(NC4CC4)c3c2)c1 | > 20 µM |
| COCCn1c(=O)c(-c2ccc(Cl)cc2)nc2cnc(N3CCOCC3)nc21 | > 20 µM |
| N#CCCn1c(=O)c(-c2ccc(Cl)cc2)nc2cnc(Nc3ccccc3)nc21 | > 20 µM |
| Cc1ccccc1-c1cc(N2CCNCC2)ncn1 | > 20 µM |
| COc1ccc2[nH]cc(CCNc3ncncc3-c3ccc4c(c3)OCO4)c2c1 | > 20 µM |
| CN(C)Cc1ccccc1-c1nc(NC2CCNCC2)c2ccccc2n1 | > 20 µM |
| COCCn1c(=O)c(-c2ccc(OC)cc2)nc2cnc(Nc3cccc(OC)c3)nc21 | 8.97 µM (active) |
